Assay results: PubChem BioAssay (NCI)
“And” between values parts separate entries of the source, which are not always exact repeats. Equal values may be shown once. About 83,000 compounds went through this panel and 20% of them were active in at least one assay; those are over-represented in the sample as a whole.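 Method: cells in 96-well plates; compound added at one concentration; 48 h incubation; percent growth measured; values under 10 scored active.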 The source made the active and inactive calls.

Experiments:
Assay in all cases: NCI-60 one-dose screen, 48 h (100 = growth as untreated, 0 = no growth, -100 = all killed)
Conditions in all cases: 10 µM unless noted
SK-MEL-2 melanoma = tested on: SK-MEL-2 melanoma
EKVX NSCLC = tested on: EKVX NSCLC
SN12C renal = tested on: SN12C renal
UO-31 renal = tested on: UO-31 renal
TK-10 renal = tested on: TK-10 renal
ACHN renal = tested on: ACHN renal
CAKI-1 renal = tested on: CAKI-1 renal
A498 renal = tested on: A498 renal
CCRF-CEM leukemia = tested on: CCRF-CEM leukemia
MOLT-4 leukemia = tested on: MOLT-4 leukemia

Compound | growth (SK-MEL-2 melanoma) | growth (EKVX NSCLC) | growth (SN12C renal) | growth (UO-31 renal) | growth (TK-10 renal) | growth (ACHN renal) | growth (CAKI-1 renal) | growth (A498 renal) | growth (CCRF-CEM leukemia) | growth (MOLT-4 leukemia)
N=C(N)c1ccc(-c2ccc(-c3ccc(Cl)c(Cl)c3)s2)cc1 | 107% (inactive) | 72.4% (inactive) | 14.3% (inactive) | 54% (inactive) | 109% (inactive) | -62.7% (active) | -69% (active) | 86.7% (inactive) | 1.96% (active) | -14.9% (active)
Cc1ccc2[nH]c(=S)[nH]c(=O)c2c1 | 111% (inactive) | 104% (inactive) | 99.9% (inactive) | 92.4% (inactive) | 85.4% (inactive) | 101% (inactive) | – | 94.8% (inactive) | 98.8% (inactive) | 93.3% (inactive)
CCOC(=O)c1cnn(-c2ccc(S(N)(=O)=O)cc2)c1N | 93.6% (inactive) | 101% (inactive) | 98% (inactive) | 64.8% (inactive) | – | 116% (inactive) | 150% (inactive) | 70.4% (inactive) | 85.3% (inactive) | 100% (inactive)
CCOC(=O)c1cc2c(n1Cc1cc(OC)cc(OC)c1Br)-c1nc(NC(C)=O)sc1CCC2 | 82.6% (inactive) | 58.6% (inactive) | 77.5% (inactive) | 51.8% (inactive) | 94.4% (inactive) | 91.2% (inactive) | – | 55.8% (inactive) | 56.3% (inactive) | 46.7% (inactive)
CCOc1nc(-c2ccccc2)cc2c(O)c(C(=O)N/N=C/c3ccc(N(C)C)cc3)[nH]c(=O)c12 | 78.8% (inactive) | 97.5% (inactive) | 103% (inactive) | 88.2% (inactive) | 126% (inactive) | 102% (inactive) | – | 97.3% (inactive) | 98.1% (inactive) | 95.1% (inactive)
Nc1ncc(-c2ccc3ncnc(N4CCc5ccc(Cl)cc54)c3c2)cc1C(F)(F)F | 14.1% (inactive) | 6.87% (active) | 20.6% (inactive) | -12% (active) | -3.58% (active) | 11% (inactive) | – | -62.5% (active) | 21.6% (inactive) | 7.2% (active)
COc1cc(CO)cc2cc3ccccc3nc12 | 111% (inactive) | 102% (inactive) | 101% (inactive) | 81.7% (inactive) | 118% (inactive) | 105% (inactive) | – | -22.1% (active) | 99.1% (inactive) | 99.4% (inactive)
O=C(Nc1ncc(Cc2cccc(C(F)(F)F)c2)s1)c1ccc(-n2cnnn2)cc1 | 89.4% (inactive) | 40.2% (inactive) | 79.9% (inactive) | 48.3% (inactive) | 50.4% (inactive) | 32% (inactive) | – | 54.7% (inactive) | 55.3% (inactive) | 39.4% (inactive)
COc1ccc(NC(=O)Nc2ccccc2CNc2nc(Nc3ccc(OCCN4CCCC4)cc3)ncc2Cl)cc1 | -20.2% (active) | 55.4% (inactive) | -44.2% (active) | -86% (active) | 1.49% (active) | -94.7% (active) | – | 51.9% (inactive) | 1.9% (active) | 1.79% (active)
O=C(CN1C(=O)S/C(=C\C(Cl)=C\c2ccccc2)C1=O)NCCCn1ccnc1 | 38.2% (inactive) | 41.2% (inactive) | 26.1% (inactive) | 48.7% (inactive) | 36.2% (inactive) | 5.51% (active) | – | 95.7% (inactive) | 5.11% (active) | 6.18% (active)
CC(=O)c1c(C)nc(SCC(=O)Nc2ccc(Cl)cc2)n1-c1ccc(Cl)cc1 | 94% (inactive) | 95.5% (inactive) | 87% (inactive) | 80.9% (inactive) | 99.5% (inactive) | 93.7% (inactive) | – | 83.2% (inactive) | 87.5% (inactive) | 64.1% (inactive)
COc1ccc(Oc2nc(Nc3ccc(N4CCOCC4)cc3)ncc2NC(=O)c2cccc(C(F)(F)F)c2)cc1 | 97.2% (inactive) | 81.3% (inactive) | 85.8% (inactive) | 71.2% (inactive) | – | 79.9% (inactive) | 88.9% (inactive) | 63.4% (inactive) | 49.9% (inactive) | 43.7% (inactive)
O=C(N/N=C/c1ccc(O)cc1O)c1cccc(Nc2ccnc(C(F)(F)F)c2)c1 | 60.7% (inactive) | 28% (inactive) | 25% (inactive) | 34.7% (inactive) | 42.6% (inactive) | 30.3% (inactive) | – | 44.9% (inactive) | 6.22% (active) | 12.2% (inactive)
COC(=O)c1nc(-c2ccccc2)oc1S(=O)(=O)N(C)CCO | 82.1% (inactive) | 77.5% (inactive) | 87.6% (inactive) | 59.2% (inactive) | 43.9% (inactive) | 49.2% (inactive) | – | 112% (inactive) | 16.2% (inactive) | 45.2% (inactive)
COc1cc(/C=C/C(=O)c2ccc(NC(=O)CSc3nnc(-c4cc(-c5ccccc5)nc5ccccc45)n3-c3ccccc3)cc2)cc(OC)c1OC | 100% (inactive) | 84.9% (inactive) | 83.8% (inactive) | 87.7% (inactive) | 109% (inactive) | 78.6% (inactive) | – | 87.8% (inactive) | 84.2% (inactive) | 52.7% (inactive)
Nc1nc(Nc2cccnc2)sc1C(=O)c1ccccc1F | 48.5% (inactive) | 50.7% (inactive) | 36.8% (inactive) | 9.16% (active) | 54.6% (inactive) | 9.23% (active) | – | 26.4% (inactive) | 4.65% (active) | 26.8% (inactive)
ON=C1CCCCCCCC1 | 94.9% (inactive) and 100% (inactive) | 108% (inactive) | 97.2% (inactive) and 102% (inactive) | 79.9% (inactive) and 85.4% (inactive) | 100% (inactive) | 98.6% (inactive) and 105% (inactive) | – | 102% (inactive) and 105% (inactive) | 107% (inactive) and 101% (inactive) | 101% (inactive) and 96.2% (inactive)
COc1ccc(-c2cc(-c3cc(OC)c(OC)c(OC)c3)c(C#N)c(=O)n2CCCCC(=O)O)cc1 | 107% (inactive) | 98.5% (inactive) | 90.6% (inactive) | 65.7% (inactive) | – | 91.2% (inactive) | 70.9% (inactive) | 85.6% (inactive) | 85.3% (inactive) | 105% (inactive)
COC(=O)/C=C1/SC(N2N=C(c3cccs3)CC2c2ccc(F)cc2)=NC1=O (centres undefined) | 80.9% (inactive) | 94% (inactive) | 56% (inactive) | 52.6% (inactive) | 78.5% (inactive) | 74.4% (inactive) | – | 80.5% (inactive) | 8.74% (active) | -3.67% (active)
CCNC(=O)Nc1ncccc1OCc1ccc(F)cc1 | 99.8% (inactive) | 102% (inactive) | 107% (inactive) | 93.7% (inactive) | – | 108% (inactive) | 90.1% (inactive) | 88.3% (inactive) | 101% (inactive) | 98% (inactive)
O=C(NCc1cccnc1)/C(=C\c1ccc(Br)cc1)S(=O)(=O)c1ccccc1 | -44% (active) | 11.1% (inactive) | -30.2% (active) | 10.7% (inactive) | -59.4% (active) | -15.3% (active) | – | -20.4% (active) | 25.2% (inactive) | 64.1% (inactive)
COc1ccc(-c2nnc3n(C)c(=O)c4ccccc4n23)cc1O | 30.3% (inactive) | 97.5% (inactive) | 30.3% (inactive) | 52.7% (inactive) | 51.4% (inactive) | 47.5% (inactive) | – | 21.6% (inactive) | 10.7% (inactive) | 32.5% (inactive)
O=C(c1ccc(Nc2nccc(NCCCNc3ccnc4cc(Cl)ccc34)n2)cc1)N1CCCCC1 | 64.5% (inactive) | 57% (inactive) | 34.3% (inactive) | 82.3% (inactive) | 73.2% (inactive) | 79.9% (inactive) | – | 69.1% (inactive) | 37.1% (inactive) | 25.3% (inactive)
CN(Cc1ccccc1)c1nc(Cl)c(C2CC(c3ccc(F)cc3)=NN2C=O)s1 (centres undefined) | 116% (inactive) | 77.9% (inactive) | 103% (inactive) | 76.7% (inactive) | 96.2% (inactive) | 105% (inactive) | – | 100% (inactive) | 95.6% (inactive) | 91.9% (inactive)
CC1(C)C(N)=Nc2cc(OCCCN3Cc4ccc(OCCc5cn(CC(=O)N6CCC(CCN7CCCC7)CC6)nn5)cc4C3)c(OCC3CC3)cc21 | 109% (inactive) | 101% (inactive) | 96.1% (inactive) | 90.8% (inactive) | 100% (inactive) | 103% (inactive) | – | 104% (inactive) | 96.2% (inactive) | 99.9% (inactive)
FC(F)(F)Sc1ccc(/C=C/c2cc(/C=C/c3ccc(SC(F)(F)F)cc3)n(-c3ccccc3)n2)cc1 | 101% (inactive) | 93.9% (inactive) | 100% (inactive) | 76.7% (inactive) | – | 93.9% (inactive) | 78.5% (inactive) | 86.8% (inactive) | 94.7% (inactive) | 95.6% (inactive)
CNC(=O)c1cc(Oc2ccc3nc(NC(=O)Nc4ccc(C(F)(F)F)cc4)sc3c2)ccn1 | 92.9% (inactive) | 53.5% (inactive) | 71.1% (inactive) | 65% (inactive) | 55.3% (inactive) | 73.4% (inactive) | – | 98.8% (inactive) | 68.1% (inactive) | 73.3% (inactive)
